Screens: PubChem, National Center for Advancing Translational Sciences (NCATS)
In the library only some 12% were active in any assay of this set; here they are far more common.
Sfp PPTase inh = blocks B. subtilis Sfp PPTase activity | Q9F4F7 | Biochemical Sfp PPTase activity, qHTS | Potency, µM, actives largely listed as inhibitors | 310,000 tested, 3.5% active;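 also: the enzyme is Sfp with the accession as filed and its product quenches rhodamine fluorescence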
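After 15 min at room temperature with compound, 15 nM Sfp received 5 uM rhodamine-CoA plus 12.5 uM BHQ-2-ybbR (50 mM Hepes pH 7.6, 10 mM MgCl2). Rate came from the fluorescence difference over 30 min, ex 525/em 598 nm.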
HP1b binding inh = inhibitors of HP1-beta chromodomain binding to methylated histone tails. AlphaScreen HP1-beta / biotin-H3K9me3 peptide binding. Potency, µM (doses to about 114 µM), most hits filed as inhibitors. 390,000 tested, 0.56% active; also: nearly all actives have a fitted effect of over 70% in size
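Compound inhibition of the preformed complex between 50 nM HP1-beta and 50 nM biotinylated H3K9me3 peptide was read by AlphaScreen. Buffer was PBS pH 7.4 with 0.01% Tween-20. Incubations ran 30 min at room temperature, with 10 ug/mL donor/acceptor beads.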
G9a inh = blocks human histone lysine methyltransferase G9a. G9a H3K9 monomethylation, AlphaScreen, 2 h. Potency, µM (doses to about 102 µM), hits mostly inhibitors. Q96KQ7. 350,000 tested, 8.8% active; also: nearly all actives have a fitted effect of over 75% in size
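Signal arises when biotinylated H3K9 peptide, once monomethylated, bridges streptavidin donor and antibody-captured acceptor beads. Enzyme at 20 nM was preincubated 15 min with test compounds; peptide 500 nM and SAM 20 uM then reacted for 2 h.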
BAZ2B block = blocks human BAZ2B; AID 504333; AlphaScreen BAZ2B-H3K14Ac peptide displacement; Q9UIF8; 360,000 tested, 4.4% active; Potency, µM (titrated, usually from 114 µM), actives largely listed as inhibitors; also: nearly all actives have a fitted effect of over 60% in size
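Inhibition is scored as reduced AlphaScreen emission. The BAZ2B/b-H3(5-23)K14Ac complex (50 nM each) in PBS pH 7.4, 0.01% Tween-20 meets compound (up to 110 uM) for 30 min at RT before bead addition.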
JMJD2A Tudor = blocks the human JMJD2A Tudor domain; O75164; AlphaScreen JMJD2A-Tudor / H3K4me3 peptide binding; Potency, µM (top dose mostly 114 µM), most hits filed as inhibitors; 390,000 tested, 4.4% active; also: nearly all actives have a fitted effect of over 50% in size
PLK1 PBD inh = blocks phosphopeptide binding to human PLK1 polo-box domain. Plk1 PBD binding of FITC phosphopeptide, fluorescence polarization. AID 720504. 360,000 tested, 2.8% active. Potency, µM, most hits filed as inhibitors; also: series mostly up to about 57 µM; nearly all actives have a fitted effect of over 65% in size
Numbers stand for hits; - = inactive; ? = inconclusive; . = not tested or not shown; ! = not confirmed by another sample; [ ] = remark or other dose. Calls follow the shape of the dose curve; as a rule, active = well fitted curve in the direction sought with a large enough effect; inconclusive = small, poorly fitted or top-dose-only effect, or another doubt; inactive = no such curve, though single readings can be large; an effect the other way counts as inactive or inconclusive.

SMILES	Sfp PPTase inh	HP1b binding inh	G9a inh	BAZ2B block	JMJD2A Tudor	PLK1 PBD inh
COc1ccc(/C=C2\SC(=S)N(C(C(=O)O)c3ccccc3)C2=O)c(OC)c1 (centres undefined)	71µM	-	50µM	?	-	?
O=C(N/N=C/c1cccs1)c1cc(-c2ccc(Cl)s2)[nH]n1	-	-	50µM	?	?	-
CCCCNc1nc(C#N)nc(Nc2ccccc2)n1	.	.	.	.	-	.
COc1cc2c(CCNC(C)=O)c[nH]c2cc1O	.	-	20µM!	.	-	-
CC1(C)CC(=O)C2=C(C1)N(Cc1ccco1)C(=O)C2(NC(=O)c1ccc(Cl)cc1Cl)C(F)(F)F (centres undefined)	-	-	-[12.7 µM]	-	-	-
CC1(C)Cc2c(sc3nnn(Cc4ccccc4)c(=O)c23)CO1	-	-	12.6µM	-	-	?
COc1cccc(C2C(C(=O)Nc3ccccc3OC)=C(C)Nc3nc(-c4ccco4)nn32)c1 (centres undefined)	.	-	-	-	?	.
Cn1c(=O)c2c(ncn2CC2OCCO2)n(C)c1=O	-	-	-	-	-	-
CCN(C(=O)CSc1nc(N)cc(N)n1)C1CCS(=O)(=O)C1 (centres undefined)	-	-	-	-	-	-
O=C(O)CCc1n[nH]c(=S)[nH]c1=O	56µM	-	-	-	-	-
COC(=O)c1ccc(Cn2c(SCc3ccc(F)cc3)nc3ccncc32)cc1	.	-	?	-	-	.
O=[N+]([O-])c1ccc(N/N=C/c2cccc(O)c2O)cc1	-	-	-[0.501 µM]	?	?	27µM
CC[N+](CC)(CC)CCCCOc1ccc2c(c1)C(=O)c1cc(OCCCC[N+](CC)(CC)CC)ccc1-2	-	-	?	-	35µM	-
CCCc1cc(=O)[nH]c(SCc2ccc(Cl)cc2)n1	-	-	-	-	-	-
Cc1ccc(CN(Cc2cccnc2)C(=O)CN2C(=O)COc3ccccc32)o1	28.2µM	-	?	-	-	-
CC1CN(c2ccc(NC(=S)Nc3ccc(N4CC(C)OC(C)C4)cc3)cc2)CC(C)O1 (centres undefined)	-	-	45µM	-	-	-
CN(CC(=O)Nc1cccc(F)c1)C(=O)c1ccc(-c2cccc(C(F)(F)F)c2)o1	.	-	18µM	-	-	-
O=C(C1CCCN(S(=O)(=O)c2cccs2)C1)N1CCN(c2ccccc2F)CC1 (centres undefined)	.	-	-	-	-	.
CCOc1cccc(/C=N/NC(=S)Nc2ccccc2[N+](=O)[O-])c1O	-	-	-	11µM	?	-
Cc1ccc(CNC(=O)c2oc3c(c2C)-c2nn(Cc4ccc(Cl)cc4)cc2CC3)cc1	.	-	-	-	-	.
CCc1nn2c(=O)cc(COC(=O)c3ccc(NC(=O)CCc4ccccc4)cc3)nc2s1	.	-	-	-	-	.
Cc1ccccc1CNC(=O)Cn1cc2c(n1)-c1c(oc(C(=O)N3CCCC3)c1C)CC2	.	-	?	?	-	.
COC(=O)c1ccc(C(=S)N2CCOCC2)cc1	22.4µM	?	?	-	-	11.9µM
Cn1ccnc1SCC(=O)N1CCc2ccccc21	-	-	?	-	-	-
O=C1C=C(c2ccccc2C(F)(F)F)C[C@@H](c2ccc3c(c2)OCO3)C1	.	-	-[0.501 µM]	-	-	-
SMILES	Sfp PPTase inh	HP1b binding inh	G9a inh	BAZ2B block	JMJD2A Tudor	PLK1 PBD inh
CCOC(=O)c1ccccc1NC(=O)N1CCC(N2CCN(Cc3ccccc3)C(=O)C2=O)CC1	.	-	-	-	-	.
COC1=NS(=O)(=O)c2ccccc21	-	-	?	-	-	-
Cc1ccc(C)c(OCCCCN2CCNCC2)c1C	-	-	?	-	-	-
COc1cc(C(=O)Nc2cccc(S(=O)(=O)N3CCCC3)c2)cc(OC)c1C	-	-	32µM	-	-	-
CN(C)/C=C1/C(=O)N(c2ccc([N+](=O)[O-])cc2)N=C1c1ccccc1	-	.	?	-	.	.
CC1(C)CC(=O)C2=C(C1)N(Cc1ccco1)C(=O)C2(NC(=O)C1CCCCC1)C(F)(F)F (centres undefined)	25µM	-	-[12.7 µM]	-	-	-
Cc1ccc(N2CCN(S(=O)(=O)c3c(C)noc3C)CC2C)cc1 (centres undefined)	-	-	-	-	-	-
CC(N1CCOC1=O)S(=O)(=O)c1ccccc1 (centres undefined)	63µM	-	?	50µM	-	-
CCCCNC(=O)NS(=O)(=O)c1ccc(N)cc1	-	.	-	.	.	.
O=C(Nc1ccccc1C(=O)O)c1cccc(NC(=O)c2ccc(Br)o2)c1	-	-	17.8µM	-	-	-
O=S(=O)(c1ccccc1C(F)(F)F)N1CCN(c2nc(-c3ccccc3)nc3ccccc23)CC1	.	-	.	.	-	.
Cc1ccc2c(Cl)cc(Cl)c(OCC(=O)Nc3cccc(S(=O)(=O)N(C)C)c3)c2n1	-	-	-	-	-	-
CC[C@@H]1O[C@]2(C=C[C@@H]1C)C[C@H]1C[C@H](CC=C(C)[C@@H](O[C@@H]3C[C@H](OC)[C@H](O[C@@H]4C[C@H](OC)[C@H](O)[C@H](C)O4)[C@H](C)O3)[C@@H](C)C=CC=C3CO[C@@H]4[C@@H](O)C(C)=C[C@@H](C(=O)O1)[C@]34O)O2	-	.	-[21.5 µM]	.	.	.
O=C(COc1ccc(Cl)cc1Cl)NNC(=S)Nc1ccc(F)cc1	-	-	11µM	-	-	-
CCCCCCN1C=C/C(=C\C=C(C#N)C#N)c2ccccc21	-	?	7.1µM	3.2µM	2.8µM	-
Cc1cc(C(=O)OCC(=O)Nc2c(F)cccc2F)c(C)n1-c1ccccc1	-	?	-	?	20µM	21.2µM
O=C(O)CSc1nnc(CSc2nc3ccccc3s2)n1-c1ccccc1	-	-	35µM	-	-	-
COc1ccccc1CN1CC[C@@]2(CCCN(C(C)=O)C2)C1	-	.	-[12.7 µM]	.	.	.
COC(=O)C1(CC(C)C)C=C2C(=C(C(C)C)C(=O)C2C)CN1 (centres undefined)	-	.	.	.	.	.
CCN(CC(=O)Nc1cccc(F)c1)CC(=O)Nc1ccc2c(c1)OCCO2	.	.	.	.	.	-
C=CCn1c(O)c(N=NC(=O)OCC)c2ccccc21	-	-	-	-	-	-
Cc1nc2c(c(C)c1CCC(=O)N1CCN(c3ccccc3)CC1)c(=O)n(C)c(=O)n2C	.	-	-	-	-	.
CCC(CO)Oc1cc(NCc2ccc(C(C)(C)C)cc2)c2ncn(C(C)C)c2c1 (centres undefined)	.	-	.	.	25µM	-
C(=N\N1CCN(Cc2ccccc2)CC1)/c1ccccc1	-	-	?	?	-[11.4 µM]	?
CCc1cccc(NC(=O)Cn2c(C(=O)OC)cc3occc32)c1	.	-	-	-	-	.
CN(C)c1ccc(/C=N/N2CCN(Cc3ccccc3Cl)CC2)cc1	-	?	?	50µM	32µM	-
COc1ccc(N/N=C(/C(C)=O)N2CCCc3ccccc32)cc1	-	?	.	?	35µM	-
